This is a sample that favours compounds with a hit; in the whole collection about 28% have one here.
CYP2C9 activ: CYP2C9 (human) activation. hit rate 1.4% among 96,000. activation factor at 5 µM. AID 1024. recombinant CYP2C9, luciferin-H conversion, luminescence; hits give high values; factor 1 = untreated enzyme, 0 = blocked. P11712;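 active means activation factor of 2 or more for CYP2C9 at a 5 µM dose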;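 further: 0 = sulfaphenazole-blocked wells and 1 = vehicle-only wells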
CYP2C19 inhib: human CYP2C19 inhibition. P33261. CYP2C19 Supersomes, luciferin-H EGE luminescence, 30 min. inhibition, % at 5 µM. hit rate 21% among 96,000;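 active means CYP2C19 inhibition above a set limit at 5 µM in the primary screen, cut at about 50% in these data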;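 further: plate controls were negative control wells for no effect and 2.5 mM tranylcypromine positive control for full effect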
Target sequence (P33261 whole entry, looked up): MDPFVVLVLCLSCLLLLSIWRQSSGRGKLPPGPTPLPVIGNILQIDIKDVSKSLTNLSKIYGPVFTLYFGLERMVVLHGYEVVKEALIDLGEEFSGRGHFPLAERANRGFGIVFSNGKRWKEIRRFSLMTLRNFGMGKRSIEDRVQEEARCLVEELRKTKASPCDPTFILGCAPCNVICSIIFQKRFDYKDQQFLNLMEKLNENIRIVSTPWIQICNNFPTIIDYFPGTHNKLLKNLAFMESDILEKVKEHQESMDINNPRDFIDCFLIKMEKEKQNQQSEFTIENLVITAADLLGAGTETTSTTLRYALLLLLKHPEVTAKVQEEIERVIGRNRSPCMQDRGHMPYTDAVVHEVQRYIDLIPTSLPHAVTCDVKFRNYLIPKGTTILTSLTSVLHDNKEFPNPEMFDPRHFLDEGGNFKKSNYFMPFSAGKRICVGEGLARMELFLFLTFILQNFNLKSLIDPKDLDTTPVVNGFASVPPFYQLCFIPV
CYP2C19 act: increases human CYP2C19 enzyme activity; activation factor at 5 µM; recombinant CYP2C19, luciferin-H EGE luminescence; hits give high values; 0 = fully inhibited enzyme, 1 = untreated enzyme; 96,000 tested, under 10 active; AID 1025;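 active means activation factor of at least 2 at 5 µM in the primary screen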;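 further: 0 = wells with 2.5 mM tranylcypromine and 1 = vehicle-only wells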
PLK1 kinase inh: blocks human PLK1 kinase activity; recombinant PLK1 kinase, TR-FRET peptide phosphorylation; hit rate 0.53% among 97,000; AID 619; inhibition, % at 10 µM; P53350;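 active means inhibition of 50% or more in the single-concentration screen; inactive means inhibition below 50%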;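 further: 0% = DMSO max control and 100% = H-89 dihydrochloride min control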
Plk1 PBD FP: blocks phosphopeptide binding to human Plk1 polo box domain; P53350; Plk1 PBD phosphopeptide binding, fluorescence polarization; hit rate 0.13% among 97,000; inhibition, %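 (tested at about 20 µM)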; in the data active means inhibition above about 34%, passing the limit was not always enough
CYP2C9 inhib: blocks human cytochrome P450 2C9; CYP2C9 Supersomes, luciferin-H conversion, luminescence; hit rate 20% among 96,000; inhibition, % at 5 µM; P11712;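 active means blocking of liver enzyme CYP2C9 beyond about 50% at 5 µM, limit read from the data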
* = called active by the depositor; . = not tested or not shown.

SMILES	CYP2C9 activ	CYP2C19 inhib	CYP2C19 act	PLK1 kinase inh	Plk1 PBD FP	CYP2C9 inhib
CCOC(=O)c1[nH]c2ccc(OC)cc2c1NC(=O)C(C)N1CCC2(CC1)OCCO2 (stereo not given)	0.3	70*	0.3	1	-6	71*
O=C(c1cccs1)N1CCN(Cc2cccnc2)CC1	0.6	83*	0.2	.	.	37
Cc1cc(-c2nnc(SCC(=O)N3C(C)CCCC3C)o2)no1 (stereo not given)	0.7	56*	0.4	26	0	30
C=CCn1cc(C(=O)NCc2ccco2)c(=O)c2cc(S(=O)(=O)N3CCCCCC3)ccc21	0.1	44	0.6	-9	8	89*
Cc1ccnc(SCCn2c(N3CCN(Cc4ccccc4)CC3)nc3c2c(=O)[nH]c(=O)n3C)n1	0.2	83*	0.2	7	-1	78*
CC(C)CSc1nc(N2CCOCC2)c2c(c1C#N)CC(C)(C)SC2	0.1	26	0.7	-1	-8	87*
CCOC(=O)C1=C(C)NC(=O)C1CC(=O)Nc1ccccc1 (stereo not given)	.	.	.	-11	13	.
O=S(=O)(Nc1cnc2ccccc2c1)N1CCCCCC1	0.9	57*	0.4	-10	-3	13
CN(C)c1ccc(C(=O)OCC(=O)NC2CCCCC2)cc1	0.9	88*	0.1	-3	4	13
CCOC(=O)c1c(CC(C)C)csc1NC(C)=O	0.4	44	0.6	-11	-2	62*
CCOCCCNC(=O)C(NC(=O)c1ccc(=O)[nH]c1)c1ccccc1 (stereo not given)	1	10	0.9	-28	-26	2
C=CCSc1nc2sc(C)c(C)c2c(=O)n1CC=C	.	.	.	-8	-12	.
COCCNS(=O)(=O)c1ccc(C2CNC(=O)C2)cc1 (stereo not given)	1.1	-13	1.1	-14	19	-8
c1ccc(-c2ccc(Oc3cc(N4CCOCC4)nc(-c4ccccc4)n3)cc2)cc1	0.8	-1	1	-7	-12	16
Cc1ccc(C)c(NC(=O)CSc2nnc(-c3ccccc3C)o2)c1	0.9	42	0.6	-11	-30	14
Cc1ccc2c(c1)nnn2C1CCN(S(=O)(=O)c2ccc(C(=O)N(C)C)cc2)CC1	.	.	.	-10	-17	.
CC(C)CC(NC(=O)C1CCC(C)CC1)C(=O)NCc1cccnc1 (stereo not given)	0.5	30	0.7	-7	-3	54*
Cc1[nH]ccc(=O)c1OCc1c(Cl)cccc1Cl	0.8	12	0.9	-9	23	18
CC(=O)NCCCc1nc2ccccc2n1Cc1ccccc1C	1.2	13	0.9	-12	13	-21
NC(=O)c1ncc(C(F)(F)F)cc1Oc1cccc(C(F)(F)F)c1	0.6	93*	0.1	-5	-17	43
C=CCn1c(C(C)NC(=O)c2ccccc2)n[nH]c1=S (stereo not given)	1	62*	0.4	-10	-29	4
CCOC(=O)N1CCC(NC(=O)C2CCCN(S(C)(=O)=O)C2)CC1 (stereo not given)	1	-3	1	-9	3	0
c1ccc2sc(SCc3ccc(-c4nnco4)cc3)nc2c1	0.8	79*	0.2	3	11	15
NC(=O)c1cc(Cc2ccccc2)sc1NC(=O)c1ccco1	0.4	17	0.8	.	.	56*
CCOC(=O)N1CCC(N2C(=O)c3ccccc3C2Nc2ccc(Cl)cn2)CC1 (stereo not given)	0.4	58*	0.4	-5	14	58*
SMILES	CYP2C9 activ	CYP2C19 inhib	CYP2C19 act	PLK1 kinase inh	Plk1 PBD FP	CYP2C9 inhib
O=C(CSc1nnc(-c2ccccc2)o1)c1nnc(-c2ccccc2)o1	0.3	9	0.9	.	.	74*
Cc1nc2ccccc2nc1CSc1nncs1	.	.	.	-8	-12	.
COc1cc2cc(CN(CCCO)S(=O)(=O)c3ccccc3)c(=O)[nH]c2cc1OC	0.9	-6	1.1	.	.	9
CN(C)c1ccnc(-n2cccc2/C=N/OCc2ccccc2)c1C#N	0.6	96*	0	1	11	36
CC1=C(C(=O)Nc2ccc(F)cc2)C(c2ccncc2)C2=C(CCCC2=O)N1 (stereo not given)	.	.	.	7	24	.
O=C(c1nnc(-c2ccncc2)o1)c1ccccc1Cl	0.6	84*	0.2	-15	-12	38
Cc1nn(-c2cccc(Cl)c2)c2c1C(c1cccnc1)C(C#N)=C(N)O2 (stereo not given)	0.7	9	0.9	-6	-29	26
CC(CCc1ccccc1)NC(=O)CN1CCN(Cc2ccc(Cl)cc2)C1=O (stereo not given)	0.4	71*	0.3	-4	-19	56*
COc1nc2ccccc2c(=O)n1OCC(C)C	0.8	82*	0.2	-5	19	19
O=C(CCC(=O)Nc1ccc(Oc2ccccc2)cc1)NCCO	0.9	8	0.9	-5	-13	9
COc1ccc(C2=NOC(C(=O)NCc3ccc(F)cc3)C2)cc1OC (stereo not given)	0.9	46	0.5	-15	-16	6
Cc1nn(-c2ccc(Cl)cc2)c2sc(C(=O)N3CCN(c4ccccn4)CC3)cc12	0.8	0	1	-1	-15	18
Cc1ccc(N/C=C(/C#N)c2ccsc2)cc1	0.7	64*	0.4	-13	0	33
COc1ccc(C(=O)/C=C/Nc2cccc(O)c2)cc1	1.2	7	0.9	0	-19	-25
CCc1ccc(CCC(=O)Nc2ccc(C)cc2C)o1	1.3	79*	0.2	-6	-3	-30
CCC(C)(C)NC(=O)C(c1ccc(OC)cc1)N(Cc1ccco1)C(=O)CCC(=O)Nc1cc(C)on1 (stereo not given)	.	.	.	-6	-4	.
CN1CCN(CCN2CCn3c2nc2ccccc23)CC1	1	33	0.7	-5	-31	2
CS(=O)(=O)N1CCN(C(=O)C(Sc2ccccc2)c2ccccc2)CC1 (stereo not given)	1	71*	0.3	-10	-2	2
O=C(CCC(=O)NNC(=O)Nc1ccc(Cl)cc1)NCc1ccccc1	0.9	3	1	-5	-25	11
CCn1cc(C(=O)N2CCCCC2)c(=O)c2cc(S(=O)(=O)N3CCC(C)CC3)ccc21	1.1	-16	1.2	50*	-5	-8
COc1ccccc1-c1nnc(SCc2nc3ccccc3[nH]2)n1C	0.9	80*	0.2	-21	-5	12
Cc1ccc(C(=O)N2CCN(C)CC2)cc1S(=O)(=O)N1CCCCC1	0.9	10	0.9	.	.	7
CCOC(=O)N1CCC(NC(=O)CC(NS(=O)(=O)c2ccc(C)cc2)c2ccco2)CC1 (stereo not given)	0.4	48	0.5	.	.	59*

Bioassay records deposited in PubChem by several laboratories.
